# Measurements reported in the supplement of paper PMC6897291.
# Counter-ions that a name gives are not always drawn.
# Columns and labels:
# RIVA [1] = assay: growth inhibition by drug plus 177Lu-lilotomab satetraxetan (1 - RLU/untreated control) (fraction); higher = stronger inhibition; conditions: 177Lu-lilotomab satetraxetan 0.5 ug/ml
# How it was run: (§1)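 RIVA or U-2932 cells were left untreated or pretreated for 18 h with a radiolabelled anti-CD37 antibody conjugate (~600 MBq/mg) at 0.5 µg/ml for RIVA or 1 µg/ml for U-2932. The cells were then washed and seeded at 3,000 cells/well on plates pre-printed with the Selleck Cambridge Cancer Compound library, dosed at 10/100 nM for RIVA and 10/1,000 nM for U-2932. From day 3, RealTime-Glo luminescence was read daily after 1 h at 37°C. Growth inhibition was taken as one minus RLU over the mean of the untreated no-drug wells, of which there were 48 per plate.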
# U-2932 [2] = assay: growth inhibition by drug alone (1 - RLU/untreated control) (fraction); higher = stronger inhibition; conditions: 177Lu-lilotomab satetraxetan 0 ug/ml
# How it was run: as §1
# RIVA [3] = assay: as above; conditions: 177Lu-lilotomab satetraxetan 0 ug/ml
# How it was run: as §1
# U-2932 [4] = assay: growth inhibition by drug plus 177Lu-lilotomab satetraxetan (1 - RLU/untreated control) (fraction); higher = stronger inhibition; conditions: 177Lu-lilotomab satetraxetan 1 ug/ml
# How it was run: as §1
SMILES,"growth inhibition by drug plus 177Lu-lilotomab satetraxetan (RIVA [1]; 100 nM, time (day): 5)","growth inhibition by drug plus 177Lu-lilotomab satetraxetan (RIVA [1]; 100 nM, time (day): 6)","growth inhibition by drug alone (U-2932 [2]; 10 nM, time (day): 3)","growth inhibition by drug alone (U-2932 [2]; 10 nM, time (day): 4)","growth inhibition by drug alone (U-2932 [2]; 10 nM, time (day): 5)","growth inhibition by drug alone (U-2932 [2]; 10 nM, time (day): 6)","growth inhibition by drug alone (U-2932 [2]; 1000 nM, time (day): 3)","growth inhibition by drug alone (U-2932 [2]; 1000 nM, time (day): 4)","growth inhibition by drug alone (U-2932 [2]; 1000 nM, time (day): 5)","growth inhibition by drug alone (U-2932 [2]; 1000 nM, time (day): 6)","growth inhibition by drug alone (RIVA [3]; 10 nM, time (day): 3)","growth inhibition by drug alone (RIVA [3]; 10 nM, time (day): 4)","growth inhibition by drug alone (RIVA [3]; 10 nM, time (day): 5)","growth inhibition by drug alone (RIVA [3]; 10 nM, time (day): 6)","growth inhibition by drug alone (RIVA [3]; 100 nM, time (day): 3)","growth inhibition by drug alone (RIVA [3]; 100 nM, time (day): 4)","growth inhibition by drug alone (RIVA [3]; 100 nM, time (day): 5)","growth inhibition by drug alone (RIVA [3]; 100 nM, time (day): 6)","growth inhibition by drug plus 177Lu-lilotomab satetraxetan (U-2932 [4]; 10 nM, time (day): 3)","growth inhibition by drug plus 177Lu-lilotomab satetraxetan (U-2932 [4]; 10 nM, time (day): 4)","growth inhibition by drug plus 177Lu-lilotomab satetraxetan (U-2932 [4]; 10 nM, time (day): 5)","growth inhibition by drug plus 177Lu-lilotomab satetraxetan (U-2932 [4]; 10 nM, time (day): 6)","growth inhibition by drug plus 177Lu-lilotomab satetraxetan (U-2932 [4]; 1000 nM, time (day): 3)","growth inhibition by drug plus 177Lu-lilotomab satetraxetan (U-2932 [4]; 1000 nM, time (day): 4)","growth inhibition by drug plus 177Lu-lilotomab satetraxetan (U-2932 [4]; 1000 nM, time (day): 5)","growth inhibition by drug plus 177Lu-lilotomab satetraxetan (U-2932 [4]; 1000 nM, time (day): 6)","growth inhibition by drug plus 177Lu-lilotomab satetraxetan (RIVA [1]; 10 nM, time (day): 3)","growth inhibition by drug plus 177Lu-lilotomab satetraxetan (RIVA [1]; 10 nM, time (day): 4)","growth inhibition by drug plus 177Lu-lilotomab satetraxetan (RIVA [1]; 10 nM, time (day): 5)","growth inhibition by drug plus 177Lu-lilotomab satetraxetan (RIVA [1]; 10 nM, time (day): 6)","growth inhibition by drug plus 177Lu-lilotomab satetraxetan (RIVA [1]; 100 nM, time (day): 3)","growth inhibition by drug plus 177Lu-lilotomab satetraxetan (RIVA [1]; 100 nM, time (day): 4)"
C#Cc1cccc(Nc2ncnc3cc(OC)c(OCCCCCCC(=O)NO)cc23)c1,0.926,0.923,,,,,,,,,,,,,,,,,,,,,,,,,,,,,,
CC(=O)O[C@]1(C(C)=O)CC[C@H]2[C@@H]3C[C@H](C)C4=CC(=O)CC[C@]4(C)[C@H]3CC[C@@]21C [Medroxyprogesterone acetate],0.409,0.427,0.141,0.111,0.0166,-0.207,0.107,0.162,0.15,0.056,-0.0698,-0.099,-0.346,-0.679,-0.507,-0.273,-0.35,-0.619,0.0781,0.0764,0.144,0.108,0.102,0.176,0.224,0.336,0.422,0.555,0.543,0.565,0.235,0.389
O=C(NCCCNc1nc(Nc2cccc(NC(=O)N3CCCC3)c2)ncc1I)c1cccs1,0.603,0.64,0.201,0.14,0.0194,0.047,0.0736,0.137,0.35,0.462,0.342,0.272,0.262,0.207,0.339,0.317,0.346,0.36,0.198,0.238,0.304,0.353,0.223,0.302,0.491,0.618,0.795,0.787,0.812,0.838,0.547,0.558
CCOc1cc2ncc(C#N)c(Nc3ccc(F)c(Cl)c3)c2cc1NC(=O)/C=C/CN(C)C [Pelitinib (EKB-569)],0.372,0.405,-0.0434,-0.0318,-0.0741,-0.211,0.227,0.204,0.154,0.148,-0.202,-0.214,-0.259,-0.439,-0.558,-0.51,-0.627,-0.809,-0.0948,-0.0187,-0.0319,-0.0653,0.276,0.3,0.292,0.357,0.334,0.432,0.448,0.476,0.182,0.368
CS(=O)(=O)N1CCN(Cc2cc3nc(-c4cccc5[nH]ncc45)nc(N4CCOCC4)c3s2)CC1,0.486,0.45,-0.0712,-0.0515,-0.0456,0.0469,0.69,0.786,0.802,0.82,-0.0821,-0.12,-0.138,-0.212,0.604,0.409,0.327,0.221,-0.0212,-0.0112,0.0169,0.184,0.81,0.875,0.897,0.913,0.351,0.467,0.488,0.493,0.532,0.5
"Cc1cc(Nc2cc(N3CCN(C)CC3)nc(Sc3ccc(NC(=O)C4CC4)cc3)n2)n[nH]1 [VX-680 (MK-0457, Tozasertib)]",0.616,0.727,0.0135,-0.0133,-0.0455,-0.102,0.116,0.0957,0.0508,0.219,-0.0364,-0.0738,-0.11,-0.195,-0.135,-0.125,-0.0167,0.173,-0.00926,0.0675,0.118,0.172,0.272,0.279,0.311,0.494,0.594,0.628,0.652,0.658,0.458,0.547
O=c1[nH]nc(Sc2ncc([N+](=O)[O-])s2)n1-c1ccc2c(c1)OCCO2,0.468,0.445,-0.0286,-0.0355,-0.112,-0.247,-0.00347,0.024,-0.0622,-0.12,0.00609,-0.0273,-0.0872,-0.35,-0.0796,-0.0567,-0.0833,-0.162,0.0134,0.0456,0.0435,0.142,0.369,0.406,0.362,0.409,0.41,0.525,0.54,0.553,0.424,0.457
Cc1[nH]c(/C=C2\C(=O)Nc3ccc(S(=O)(=O)Cc4c(Cl)cccc4Cl)cc32)c(C)c1C(=O)N1CCC[C@@H]1CN1CCCC1,0.381,0.376,-0.0448,-0.0348,-0.136,-0.363,-0.15,-0.0937,-0.118,-0.0292,-0.0942,-0.161,-0.228,-0.375,-0.272,-0.354,-0.323,-0.456,-0.098,-0.0543,-0.04,0.0103,-0.291,-0.156,-0.125,-0.00631,0.279,0.438,0.464,0.487,0.246,0.384
CCCC(CCC)C(=O)O [Valproic acid sodium salt (Sodium valproate)],0.543,0.523,0.135,0.0829,-0.0268,-0.0189,-0.0134,0.0276,-0.0122,-0.131,-0.0545,-0.0344,-0.0932,-0.3,0.0331,0.00236,-0.00506,-0.0995,0.0169,0.0448,0.0823,0.106,-0.06,0.0571,0.0167,0.0659,0.442,0.551,0.566,0.583,0.469,0.539
O=C1NC(=O)/C(=C\c2cccc(C(F)(F)F)c2)S1,0.458,0.45,-0.0629,-0.0752,-0.145,-0.158,-0.0663,-0.0763,-0.118,-0.219,-0.238,-0.269,-0.325,-0.41,-0.524,-0.503,-0.514,-0.584,-0.0851,-0.0351,0.0122,0.101,-0.0652,-0.0183,0.0099,0.134,0.418,0.47,0.492,0.508,0.391,0.456
CN1CCN(c2ccc3nc(-c4c(N)c5c(F)cccc5[nH]c4=O)[nH]c3c2)CC1 [Dovitinib (TKI-258)],0.413,0.411,0.12,0.0504,-0.004,-0.0165,0.0669,-0.0112,-0.0673,-0.128,0.0921,0.0422,-0.0205,-0.168,-0.156,-0.0867,-0.188,-0.316,0.0639,0.0792,0.118,0.243,0.0496,0.031,0.0265,0.126,0.421,0.501,0.522,0.53,0.358,0.399
Oc1cccc(-c2nc(N3CCOCC3)c3oc4ncccc4c3n2)c1,0.827,0.824,0.191,0.128,-0.0145,-0.0687,0.836,0.879,0.891,0.894,0.135,0.0735,0.0557,-0.0131,0.762,0.695,0.667,0.585,0.125,0.138,0.171,0.231,0.633,0.625,0.627,0.655,0.54,0.556,0.562,0.572,0.837,0.831
Cc1ccc(NC(=O)c2ccc(CN3CC[C@H](N(C)C)C3)c(C(F)(F)F)c2)cc1Nc1nccc(-c2cncnc2)n1 [Bafetinib (INNO-406)],0.513,0.535,0.0934,0.0624,-0.0124,0.0553,0.0275,-0.0147,-0.073,0.062,0.236,0.204,0.191,0.188,-0.279,-0.213,-0.225,-0.275,0.0136,0.0566,0.138,0.239,0.00697,0.00776,0.0531,0.226,0.594,0.623,0.652,0.658,0.392,0.503
Nc1ncn([C@@H]2O[C@H](CO)[C@@H](O)[C@H]2O)c(=O)n1 [Azacitidine (Vidaza)],0.362,0.374,-0.0982,-0.0929,-0.0726,-0.0507,-0.188,-0.0618,0.0181,0.17,-0.294,-0.286,-0.358,-0.438,-0.343,-0.332,-0.3,-0.406,-0.107,-0.0484,0.0134,-0.00849,-0.0673,0.0405,0.146,0.324,0.407,0.483,0.506,0.5,0.241,0.37
Fc1cc(-c2cccc3ncc(-c4cnn(C5CCNCC5)c4)nc23)cc(F)c1CN1CCOCC1,0.6,0.592,0.107,0.069,-0.083,-0.0936,0.0551,0.07,0.0444,-0.14,0.0385,0.00291,-0.0745,-0.286,-0.358,-0.305,-0.287,-0.341,0.0469,0.0958,0.15,0.179,0.041,0.106,0.135,0.237,0.548,0.579,0.59,0.593,0.571,0.589
